Laboratory results published in the supplement of paper PMC7411054.
Where a name gives a salt, the structure may show the parent alone.

Legend:
Settings in all cases: treatment time: 24 h
[1] = tested on: A549-ACTB-RAB5A; test: lowest phenotypically active concentration; higher = less potent
In short: (§1)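 Fifteen gene-edited A549, HepG2 and WPMY1 reporter lines (BFP segmentation plus GFP and RFP/FusionRed markers) were treated at 0.3, 1, 3 or 9 µM for 24 h, four wells each, then imaged live. Live-cell features per well were normalised to DMSO control wells. Deviation required ≥3 of 4 wells beyond the 95th percentile of DMSO Euclidean distances, and reproducibility required median replicate Pearson correlation above the 95th percentile of non-replicates. Phenotypic activity needed both criteria.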

[2] = tested on: A549-CANX-COX4; test: as above
In short: as §1

[3] = tested on: A549-GM130-SQSTM1; test: as above
In short: as §1

[4] = tested on: A549-TP53BP1-CLTA; test: as above
In short: as §1

[5] = tested on: A549-TUBA1B-RELA; test: as above
In short: as §1

[6] = tested on: A549-ACTB-RAB5A; test: phenotypically active (imaging signature differs from DMSO and reproducible) at any of 0.3-9 uM (binary (1 = active, 0 = inactive)); higher = active
In short: as §1

[7] = tested on: A549-CANX-COX4; test: as above
In short: as §1

[8] = tested on: A549-GM130-SQSTM1; test: as above
In short: as §1

[9] = tested on: A549-TP53BP1-CLTA; test: as above
In short: as §1

[10] = tested on: A549-TUBA1B-RELA; test: as above
In short: as §1

[11] = tested on: HepG2-ACTB-RAB5A; test: as above
In short: as §1

[12] = tested on: HepG2-CANX-COX4; test: as above
In short: as §1

[13] = tested on: HepG2-GM130-SQSTM1; test: as above
In short: as §1

[14] = tested on: HepG2-TP53BP1-CLTA; test: as above
In short: as §1

[15] = tested on: HepG2-TUBA1B-RELA; test: as above
In short: as §1

[16] = tested on: WPMY1-ACTB-RAB5A; test: as above
In short: as §1

[17] = tested on: WPMY1-CANX-COX4; test: as above
In short: as §1

[18] = tested on: WPMY1-GM130-SQSTM1; test: as above
In short: as §1

[19] = tested on: WPMY1-TP53BP1-CLTA; test: as above
In short: as §1

[20] = tested on: WPMY1-TUBA1B-RELA; test: as above
In short: as §1

SMILES	lowest phenotypically active concentration [1] [µM]	lowest phenotypically active concentration [2] [µM]	lowest phenotypically active concentration [3] [µM]	lowest phenotypically active concentration [4] [µM]	lowest phenotypically active concentration [5] [µM]	phenotypically active [6]	phenotypically active [7]	phenotypically active [8]	phenotypically active [9]	phenotypically active [10]	phenotypically active [11]	phenotypically active [12]	phenotypically active [13]	phenotypically active [14]	phenotypically active [15]	phenotypically active [16]	phenotypically active [17]	phenotypically active [18]	phenotypically active [19]	phenotypically active [20]
CC(=O)OCC(=O)[C@@]12OC3(CCCC3)O[C@@H]1C[C@H]1[C@@H]3CCC4=CC(=O)C=C[C@]4(C)[C@@]3(F)[C@@H](O)C[C@@]12C [amcinonide]	≤ 0.3	≤ 0.3	≤ 0.3	≤ 0.3	≤ 0.3	1 (active)	1 (active)	1 (active)	1 (active)	1 (active)	0 (inactive)	0 (inactive)	0 (inactive)	0 (inactive)	0 (inactive)	0 (inactive)	0 (inactive)	0 (inactive)	0 (inactive)	0 (inactive)
C=CCc1ccc(O)c(-c2ccc(O)c(CC=C)c2)c1 [Honokiol]	9					1 (active)	0 (inactive)	0 (inactive)	0 (inactive)	0 (inactive)	0 (inactive)	0 (inactive)	0 (inactive)	0 (inactive)	0 (inactive)	0 (inactive)	0 (inactive)	0 (inactive)	0 (inactive)	0 (inactive)
CC(C)(Sc1ccc(CCN(CCCCC2CCCCC2)C(=O)NC2CCCCC2)cc1)C(=O)O						0 (inactive)	0 (inactive)	0 (inactive)	0 (inactive)	0 (inactive)	0 (inactive)	0 (inactive)	0 (inactive)	0 (inactive)	0 (inactive)	0 (inactive)	0 (inactive)	0 (inactive)	0 (inactive)	0 (inactive)
NC(=O)c1ccc(N(C(N)=O)c2c(F)cccc2F)nc1-c1ccc(F)cc1F	9					1 (active)	0 (inactive)	0 (inactive)	0 (inactive)	0 (inactive)	0 (inactive)	0 (inactive)	0 (inactive)	0 (inactive)	0 (inactive)	0 (inactive)	0 (inactive)	0 (inactive)	0 (inactive)	0 (inactive)
CCC1(C)OC(=O)N(C)C1=O (centres undefined) [paramethadione]						0 (inactive)	0 (inactive)	0 (inactive)	0 (inactive)	0 (inactive)	0 (inactive)	0 (inactive)	0 (inactive)	0 (inactive)	0 (inactive)	0 (inactive)	0 (inactive)	0 (inactive)	0 (inactive)	0 (inactive)
COc1nc(N)nc2c1ncn2[C@@H]1O[C@H](CO)[C@@H](O)[C@@H]1O [Nelarabine]	9					1 (active)	0 (inactive)	0 (inactive)	0 (inactive)	0 (inactive)	0 (inactive)	0 (inactive)	0 (inactive)	0 (inactive)	0 (inactive)	0 (inactive)	0 (inactive)	0 (inactive)	0 (inactive)	0 (inactive)
C[C@]12CC[C@@H]3c4ccc(OS(=O)(=O)O)cc4CC[C@H]3[C@@H]1CCC2=O [estrone sulfuric acid]						0 (inactive)	0 (inactive)	0 (inactive)	0 (inactive)	0 (inactive)	0 (inactive)	0 (inactive)	0 (inactive)	0 (inactive)	0 (inactive)	0 (inactive)	0 (inactive)	0 (inactive)	0 (inactive)	0 (inactive)
Brc1c(NC2=NCCN2)ccc2nccnc12 [brimonidine]						0 (inactive)	0 (inactive)	0 (inactive)	0 (inactive)	0 (inactive)	0 (inactive)	0 (inactive)	0 (inactive)	0 (inactive)	0 (inactive)	0 (inactive)	0 (inactive)	0 (inactive)	0 (inactive)	0 (inactive)
O=C(Cn1ccnc1[N+](=O)[O-])NCc1ccccc1 [benznidazole]						0 (inactive)	0 (inactive)	0 (inactive)	0 (inactive)	0 (inactive)	0 (inactive)	0 (inactive)	0 (inactive)	0 (inactive)	0 (inactive)	0 (inactive)	0 (inactive)	0 (inactive)	0 (inactive)	0 (inactive)
CC(=O)[C@@]1(O)CC[C@H]2[C@@H]3C[C@H](C)C4=CC(=O)C=C[C@]4(C)[C@@]3(F)[C@@H](O)C[C@@]21C [fluorometholone]	≤ 0.3	≤ 0.3	≤ 0.3	≤ 0.3	≤ 0.3	1 (active)	1 (active)	1 (active)	1 (active)	1 (active)	0 (inactive)	0 (inactive)	0 (inactive)	0 (inactive)	0 (inactive)	0 (inactive)	0 (inactive)	0 (inactive)	0 (inactive)	0 (inactive)
CC(=O)/N=c1/sc(S(N)(=O)=O)nn1C [methazolamide]						0 (inactive)	0 (inactive)	0 (inactive)	0 (inactive)	0 (inactive)	0 (inactive)	0 (inactive)	0 (inactive)	0 (inactive)	0 (inactive)	0 (inactive)	0 (inactive)	0 (inactive)	0 (inactive)	0 (inactive)
COc1cc(N2CCC(O)CC2)ccc1Nc1cc(Nc2ccccc2S(=O)(=O)C(C)C)c2cc[nH]c2n1 [Mps1-IN-1 dihydrochloride]	9	9	9	9	9	1 (active)	1 (active)	1 (active)	1 (active)	1 (active)	1 (active)	1 (active)	1 (active)	1 (active)	1 (active)	1 (active)	1 (active)	1 (active)	1 (active)	0 (inactive)
CN(C(=O)CCCOc1ccc2[nH]c(=O)ccc2c1)C1CCCCC1 [Cilostamide]						0 (inactive)	0 (inactive)	0 (inactive)	0 (inactive)	0 (inactive)	0 (inactive)	0 (inactive)	0 (inactive)	0 (inactive)	0 (inactive)	0 (inactive)	0 (inactive)	0 (inactive)	0 (inactive)	0 (inactive)
O=c1ncn2nc(Sc3ccc(F)cc3F)ccc2c1-c1c(Cl)cccc1Cl	9					1 (active)	0 (inactive)	0 (inactive)	0 (inactive)	0 (inactive)	0 (inactive)	0 (inactive)	0 (inactive)	0 (inactive)	0 (inactive)	0 (inactive)	0 (inactive)	0 (inactive)	0 (inactive)	0 (inactive)
CC(C)[C@H]1CC[C@H](C(=O)N[C@H](Cc2ccccc2)C(=O)O)CC1 [nateglinide]						0 (inactive)	0 (inactive)	0 (inactive)	0 (inactive)	0 (inactive)	0 (inactive)	0 (inactive)	0 (inactive)	0 (inactive)	0 (inactive)	0 (inactive)	0 (inactive)	0 (inactive)	0 (inactive)	0 (inactive)
COc1cc(C[C@H]2C(=O)OC[C@@H]2Cc2ccc(OC)c(OC)c2)ccc1O [Arctigenin]	3	3	3	3	9	1 (active)	1 (active)	1 (active)	1 (active)	1 (active)	1 (active)	1 (active)	1 (active)	1 (active)	1 (active)	0 (inactive)	0 (inactive)	0 (inactive)	0 (inactive)	0 (inactive)
Nc1ccc(-c2cccc3c(=O)cc(N4CCOCC4)oc23)cc1	3	9	9	9	9	1 (active)	1 (active)	1 (active)	1 (active)	1 (active)	1 (active)	1 (active)	1 (active)	1 (active)	1 (active)	1 (active)	1 (active)	1 (active)	1 (active)	1 (active)
Cc1n[nH]c(=O)[nH]c1=O [Azathymine, 6]						0 (inactive)	0 (inactive)	0 (inactive)	0 (inactive)	0 (inactive)	0 (inactive)	0 (inactive)	0 (inactive)	0 (inactive)	0 (inactive)	0 (inactive)	0 (inactive)	0 (inactive)	0 (inactive)	0 (inactive)
O=c1oc2c(O)c(O)cc3c(=O)oc4c(O)c(O)cc1c4c23 [Ellagic acid]						0 (inactive)	0 (inactive)	0 (inactive)	0 (inactive)	0 (inactive)	0 (inactive)	0 (inactive)	0 (inactive)	0 (inactive)	0 (inactive)	0 (inactive)	0 (inactive)	0 (inactive)	0 (inactive)	0 (inactive)
CCCCCCOc1cc2c(cc1N(C)c1ncc(C(=O)O)cn1)C(C)(C)CCC2(C)C						0 (inactive)	0 (inactive)	0 (inactive)	0 (inactive)	0 (inactive)	0 (inactive)	0 (inactive)	0 (inactive)	0 (inactive)	0 (inactive)	0 (inactive)	0 (inactive)	0 (inactive)	0 (inactive)	0 (inactive)
C[C@H]1C[C@@H]2[C@H]([C@@H](O)C[C@@]3(C)[C@H]2CC[C@]3(O)C(=O)CO)[C@@]2(C)C=CC(=O)C=C12 [methylprednisolone]	≤ 0.3	≤ 0.3	≤ 0.3	≤ 0.3	≤ 0.3	1 (active)	1 (active)	1 (active)	1 (active)	1 (active)	0 (inactive)	0 (inactive)	0 (inactive)	0 (inactive)	0 (inactive)	0 (inactive)	0 (inactive)	0 (inactive)	0 (inactive)	0 (inactive)
COc1cc2ncnc(Nc3ccc(O)c(Br)c3)c2cc1OC	1	3	3	1	3	1 (active)	1 (active)	1 (active)	1 (active)	1 (active)	1 (active)	1 (active)	1 (active)	1 (active)	1 (active)	1 (active)	1 (active)	1 (active)	1 (active)	0 (inactive)
